Activity calls are given as the source filed them. How the source made its calls: active means hit-call score of the fitted dose curve at least 0.9, where 1 is the maximum; inactive means score below 0.9.

The nature of the assay: BSK_CASM3C_Proliferation: Cell Proliferation Assessment in the BioMAP Diversity Plus: CASM3C Assay (AID 2283047).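 Further: sulforhodamine B total protein stain as relative cell number at 560 nm; sub-confluent cells exposed 48 h before staining; fitted both ways against DMSO so gain or loss of cell number.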 Conditions: primary human coronary artery smooth muscle cells.
Turning to `COCCOC[C@H](CC1(C(=O)NC2CCC(C(=O)O)CC2)CCCC1)C(=O)Oc1ccc2c(c1)CCC2` (some centres undefined), the outcome was inactive.

As a reminder, the AC50 is the concentration giving half of the maximal activity seen. For the compound `COc1cc(-c2nc(NC(=O)c3cc4cc(C)cc(C)c4n3CC(=O)O)sc2CCC2CCCCC2)c(OC)cc1Cl`, the AC50 was 10.8 µM (active).

For `NCC1(Cc2noc(=O)[nH]2)CCCCC1`, the outcome was inactive.

Take `CCCCC(CC)COC(=O)CC(C(=O)OCC(CC)CCCC)S(=O)(=O)O` (centres undefined): the result was inactive.

Take `CCOC(=O)CCC(=O)OCC`: the outcome was inactive.

Turning to `Nc1ccc(S(=O)(=O)c2ccc(N)cc2)cc1`, the outcome was inactive.

Consider `CC(C)c1ccc(C(=O)N=C(N)N)cc1S(C)(=O)=O`, for which the result was inactive.

Turning to `CCCCCCOCCO`, the outcome was inactive.

Regarding `CC(CO)OC(C)CO` (centres undefined) (tested in a mixture with another compound), the outcome was inactive.

As to `COc1cc(C=O)ccc1O`, the outcome was inactive.

`c1cc(-c2ccncc2)ccn1`: the outcome was inactive.

On to `CCNc1cccc(C)c1`, for which the outcome was inactive.

For the compound `CN1CCN(Cc2cc(-c3ccc4[nH]c(=O)oc4c3)co2)[C@@H](c2ccc(F)cc2)C1`, the AC50 was 12.3 µM (active).

`Cc1nc(-c2ccc3c(c2)CCN(CCC2CCC(NC(=O)/C=C/c4ccc(F)cc4)CC2)CC3)no1` (centres undefined): the AC50 was 5.83 µM (active).

Regarding `O=c1c(O)c(-c2ccc(O)c(O)c2)oc2cc(O)cc(O)c12`, the AC50 was 9.64 µM (active).

With `CN[C@H]1CC[C@@H](c2ccc(Cl)c(Cl)c2)c2ccc(S(N)(=O)=O)cc21`, the AC50 is 14.7 µM (active).

For `CCCCN(CCCC)CCCC`, the outcome was inactive.

Regarding `COC(=O)c1ccc(O)cc1`, the outcome was inactive.

Consider `CC1=C(/C=C/C(C)=C/C=C/C(C)=C/CO)C(C)(C)CCC1`, for which the AC50 was 20.9 µM (active).

For `CNC(=O)[C@H]1O[C@@H](n2cnc3c(NCc4cc(Cl)ccc4OCc4cc(C)no4)ncnc32)[C@H](O)[C@@H]1N`, the outcome was inactive.

With `Cc1cc(=O)[nH]c(=S)[nH]1`, the result was inactive.

Take `CCCCc1ccc2c(n1)[C@@H](c1ccc(OC)cc1C[C@H](C)C(=O)O)[C@H](C(=O)O)[C@H]2c1ccc2c(c1)OCO2`: the outcome was inactive.

With `FC(F)(F)C(F)(F)C(F)(F)C(F)(F)C(F)(F)C(F)(F)CCI`, the outcome was inactive.

Turning to `C=CCOC(=O)c1ccccc1C(=O)OCC=C`, the result was inactive.

Turning to `O=[N+]([O-])C(CO)(CO)CO`, the outcome was inactive.

For the compound `Oc1ccc2ccccc2c1N=Nc1ccccc1`, the result was inactive.

As to `O=C(N[C@@H](Cc1ccccc1)[C@@H](O)C(=O)N1C[C@@H](O)[C@@H](O)C1)c1cc2cc(Cl)ccc2[nH]1`, the result was inactive.

Turning to `CCCCCCCCCCCCCCCC`, the result was inactive.

As to `CCCCCCCCCCC`, the result was inactive.

For the origin of these results see PubChem BioAssay (EPA / NIEHS).
